Assay [1] is described as follows: qHTS profiling for inhibitors of Plasmodium falciparum proliferation (AID 504749).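 Note: 0% = DMSO vehicle and full inhibition = artemisinin control; nearly all actives have a fitted effect of over 60% in size.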 Conditions: P. falciparum in erythrocytes, SYBR Green DNA, 72 h. In a few lines:
(§1)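 Three-day growth assay of blood-stage parasites in erythrocytes (0.3% parasitemia, 2.5% hematocrit) at 37 C, 5% CO2, quantified by SYBR Green DNA staining after overnight detergent lysis.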
A general note: In qHTS, concentration-response curves come from the screen itself.

The test system of another assay is 3D7. The assay is described as above. Conditions: P. falciparum in erythrocytes, SYBR Green DNA, 72 h; series mostly up to 28.7 µM. In a few lines:
as §1

Another assay relates to 7G8. The description is as above. Conditions: P. falciparum in erythrocytes, SYBR Green DNA, 72 h; series mostly up to 28.7 µM. In a few lines: as §1
The next assay has as its system AA1029. Described as above. Conditions: P. falciparum in erythrocytes, SYBR Green DNA, 72 h; series mostly up to 28.7 µM. In a few lines: as §1
The subject of the next assay is AS120. The description is as above. To be noted: P. falciparum in erythrocytes, SYBR Green DNA, 72 h; series mostly up to 28.7 µM. In short, it runs like this:
as §1

The next assay relates to ATS189. The assay is described as above. Conditions: P. falciparum in erythrocytes, SYBR Green DNA, 72 h; series mostly up to 28.7 µM. In short, it runs like this:
as §1

For the next assay, the system named is ATS95. Described as above. Conditions: P. falciparum in erythrocytes, SYBR Green DNA, 72 h; series mostly up to 28.7 µM. In short, it runs like this:
as §1

The next assay concerns C2A. Described as above. To be noted: P. falciparum in erythrocytes, SYBR Green DNA, 72 h; series mostly up to 28.7 µM. In short, it runs like this: as §1
In the next assay the test system is CP185. The assay is described as above. To be noted: P. falciparum in erythrocytes, SYBR Green DNA, 72 h; series mostly up to 28.7 µM. In a few lines: as §1
A further assay relates to CP191. The description is as above. Conditions: P. falciparum in erythrocytes, SYBR Green DNA, 72 h; series mostly up to 28.7 µM. In short, it runs like this:
as §1

The target in assay [2] is Cytochrome P450 2D6 (Homo sapiens) (UniProt P10635). In words: qHTS for inhibitors of CYP2D6 against the NCATS DSHEA and TCM libraries (AID 1919972). Note: % is set by controls: 0 for no effect and ±100 for the full control effect. Conditions: CYP2D6 enzymatic inhibition, luminescence qHTS; series mostly up to 34.1 µM. In short, it runs like this:
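Steps: enzyme plus luciferin substrate dispensed; test substances pinned; 15 min RT; 1x NADPH regenerating solution added, 30–45 min RT protected from light; detection reagent, 30 min RT; luminescence measured. Minus-enzyme wells as background.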

Assay [3] in a line: KB-3-1 P-gp reporter qHTS against the NCATS DSHEA and TCM libraries (AID 1919975). Note: 0% is about no effect. Conditions: KB-3-1 parental cells, CellTiter-Glo luminescence viability, 72 h; series mostly up to 26.1 µM. In short, it runs like this: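 Cell viability by CellTiter-Glo luminescence following ~72 h compound exposure (concentration-response). Uses parental, non-P-gp-overexpressing KB-3-1 line, 500 cells/well in DMEM/10% FBS, attached ~4 h before dosing.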

The target in assay [4] is Cytochrome P450 1A2 (Homo sapiens) (UniProt P05177). Description: qHTS for inhibitors of CYPIA2 against the NCATS DSHEA and TCM libraries (AID 1919976).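 Note: light from luciferin formed by CYP1A2 from a pro-luciferin substrate; % is set by controls: 0 for no effect and ±100 for the full control effect.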 Conditions: recombinant CYP1A2 enzyme activity, luminescence; series mostly up to 37 µM. In short, it runs like this:
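Human CYP1A2 with its pro-luciferin substrate in supplier buffer (typically 100 mM KPO4) was pre-incubated with compounds 15 min at RT. Reaction was started with 1x NADPH regeneration solution and run 30-45 min at RT in the dark, then luminescence was read after P450-Glo detection reagent (30 min RT).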

The nature of assay [5]: qHTS Counterscreen for compound interference against the NCATS DSHEA and TCM libraries (AID 1919978).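 Note: compounds preincubated with 1 µM D-luciferin or buffer before detection reagent; % of control where 0% means no effect.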 Conditions: firefly luciferase detection reagent interference, luminescence. In a few lines: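 With 1 uM D-luciferin or phosphate buffer only, compounds at final 19.5 nM–39.8 uM were incubated for 15 min at room temperature. Luciferase detection reagent was then added, and luminescence was measured after a further 30 min at room temperature.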

Assay [6] is described as follows: Dual reporter qHTS for agonist of Pregnane X Receptor (hPXR) against the NCATS DSHEA and TCM libraries: Fluorescence readout (AID 1920058). Note: 0% is about no effect. Conditions: PXR dual reporter cells; series mostly up to 40 µM. In a few lines:
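hPXR-Luc HepG2 cells (2000/well) in phenol red-free medium with charcoal-stripped FBS attached for 5 h, then were exposed to compounds for about 24 h at 37 °C. Viability was read by CellTiter-Fluor fluorescence (Ex/Em 405/540 nm) after 1 h.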

In assay [7] the target is Nuclear receptor subfamily 1 group I member 2 (Homo sapiens) (UniProt O75469). In words: Dual reporter qHTS for agonist of Pregnane X Receptor (hPXR) against the NCATS DSHEA and TCM libraries: Luminescence readout (AID 1920059). Note: 0% is about no effect. To be noted: hPXR dual reporter cells, luciferase luminescence agonist; series mostly up to 40 µM. In short, it runs like this:
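Luminescent PXR reporter read (ONE-Glo) after a CellTiter-Fluor viability read, following 24 h, 37C treatment of HepG2 cells stably carrying hPXR-Luc.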

The target is the same in assay [8]. In words: Dual reporter qHTS for antagonist of Pregnane X Receptor (hPXR) against the NCATS DSHEA and TCM libraries: Luminescence Readout (AID 1920060). Note: 0% is about no effect. To be noted: hPXR dual reporter cells, luciferase luminescence, antagonist mode; series mostly up to 40 µM. In short, it runs like this: (§2)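 In antagonist mode, 2 uM rifampicin was added to hPXR-Luc HepG2 cells alongside test substances, incubated 24 h at 37 C; luminescence gave reporter activity, and CellTiter-Fluor fluorescence (405/540 nm) gave viability.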

Assay [9] is described as follows: Dual reporter qHTS for antagonist of Pregnane X Receptor (hPXR) against the NCATS DSHEA and TCM libraries: Fluorescence Readout (AID 1920061). Note: 0% is about no effect. To be noted: PXR dual reporter cells, antagonist mode; series mostly up to 40 µM. In a few lines:
as §2

The nature of assay [10]: qHTS drug screen for cell cycle checkpoint inhibitors in PARPi-resistant BRCA-mutant ovarian cancer cell lines. (AID 1963452; calls by dose curve). To be noted: PEO1/OlaR viability, CellTiter-Glo luminescence, 96 h, stronger effect = lower value. In a few lines: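 PEO1, PEO4 and PEO1/OlaR ovarian cancer cells, 600 per well, exposed 96 h at 37C to a dilution series. Viability read by CellTiter-Glo luminescence, normalized to DMSO and empty wells; activity summarized as Z-AUC.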

[11] abbreviates: at 28.7 µM (top of the series), parasite line A.
[12] abbreviates: at 28.7 µM (top of the series), parasite line B.
[13] abbreviates: measured here: PEO1 parental Z-AUC.

Inconclusive results are not listed. Calls of active or inactive are those of the source. Unless noted, calls come from the whole dose curve; as a rule, active = well fitted curve in the direction sought with a large enough effect; inconclusive = small, poorly fitted or top-dose-only effect, or another doubt; inactive = no such curve, though single readings can be large; an effect the other way counts as inactive or inconclusive.

Chain of Nuclear receptor subfamily 1 group I member 2 (Homo sapiens) (O75469 whole entry, looked up): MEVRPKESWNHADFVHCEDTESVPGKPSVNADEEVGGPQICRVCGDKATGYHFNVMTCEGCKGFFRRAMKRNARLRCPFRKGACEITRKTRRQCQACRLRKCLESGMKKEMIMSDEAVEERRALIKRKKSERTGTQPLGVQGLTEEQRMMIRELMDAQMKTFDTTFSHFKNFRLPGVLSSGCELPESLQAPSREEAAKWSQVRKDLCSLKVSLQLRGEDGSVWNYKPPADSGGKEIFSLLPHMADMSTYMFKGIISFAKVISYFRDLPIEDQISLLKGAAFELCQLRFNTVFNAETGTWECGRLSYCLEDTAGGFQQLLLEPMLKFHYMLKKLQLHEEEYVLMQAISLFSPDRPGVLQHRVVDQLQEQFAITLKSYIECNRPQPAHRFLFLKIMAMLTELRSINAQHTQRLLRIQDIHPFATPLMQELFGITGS
Chain of Cytochrome P450 1A2 (Homo sapiens) (P05177 whole entry, looked up): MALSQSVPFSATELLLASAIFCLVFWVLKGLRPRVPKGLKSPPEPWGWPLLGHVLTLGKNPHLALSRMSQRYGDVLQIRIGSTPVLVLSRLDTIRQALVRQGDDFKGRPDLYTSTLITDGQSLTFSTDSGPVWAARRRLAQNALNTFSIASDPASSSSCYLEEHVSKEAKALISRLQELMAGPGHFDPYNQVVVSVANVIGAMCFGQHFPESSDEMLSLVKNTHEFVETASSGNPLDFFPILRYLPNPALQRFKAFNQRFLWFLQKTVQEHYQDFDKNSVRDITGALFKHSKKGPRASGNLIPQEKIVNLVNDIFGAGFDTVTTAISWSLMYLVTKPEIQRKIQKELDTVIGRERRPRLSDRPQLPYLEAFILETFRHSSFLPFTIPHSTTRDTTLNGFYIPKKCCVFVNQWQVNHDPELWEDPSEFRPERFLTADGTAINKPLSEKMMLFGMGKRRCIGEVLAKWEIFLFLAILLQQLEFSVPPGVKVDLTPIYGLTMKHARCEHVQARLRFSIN
Chain of Cytochrome P450 2D6 (Homo sapiens) (P10635 whole entry, looked up): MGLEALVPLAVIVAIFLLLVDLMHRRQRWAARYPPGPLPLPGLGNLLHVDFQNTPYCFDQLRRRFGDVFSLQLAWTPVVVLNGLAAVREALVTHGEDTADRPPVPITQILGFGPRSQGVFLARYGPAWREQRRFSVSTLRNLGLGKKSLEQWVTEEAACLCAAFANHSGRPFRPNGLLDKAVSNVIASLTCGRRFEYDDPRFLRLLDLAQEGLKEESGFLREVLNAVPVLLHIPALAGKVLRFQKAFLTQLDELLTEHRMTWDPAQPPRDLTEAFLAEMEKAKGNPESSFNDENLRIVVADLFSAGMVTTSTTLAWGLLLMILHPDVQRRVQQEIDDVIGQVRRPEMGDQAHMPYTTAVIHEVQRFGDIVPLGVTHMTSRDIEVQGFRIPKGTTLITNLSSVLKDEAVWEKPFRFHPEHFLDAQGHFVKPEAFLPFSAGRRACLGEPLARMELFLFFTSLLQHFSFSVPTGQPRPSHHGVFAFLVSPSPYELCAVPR

Regarding `CCC(=O)O[C@H]1CC[C@H]2[C@@H]3CCC4=CC(=O)CC[C@]4(C)[C@H]3CC[C@]12C`, the activity, negative = inhibition in assay [1] (at 12.8 µM (top of the series), parasite line A) was 4.77% (inactive); in assay [1] (at 12.8 µM (top of the series), parasite line B), 12.2% (inactive). For the same molecule, the Potency entry in the assay with 3D7, with 7G8, in the assay with AA1029, with AS120, with ATS189 and in the assay on ATS95 was “inactive” in each case. Further, the Potency result in the assay on C2A, with CP185 and with CP191 was “inactive” throughout.
Take `CNC(=O)NC(O)C(Cl)(Cl)Cl` (centres undefined): the activity, negative = inhibition in assay [1] (setting [11]) is 0.151% (inactive); in assay [1] (setting [12]), 3.59% (inactive). Moreover, the Potency result in the assay with 3D7, in the assay with 7G8, with AA1029, in the assay with AS120, in the assay on ATS189 and with ATS95 was “inactive” in each case. In addition, the Potency result in the assay with C2A, in the assay on CP185 and in the assay on CP191 was “inactive” each time.
For the molecule `COC(=O)C1=CCCN(C)C1`, the results for the activity, negative = inhibition in [1] (setting [11]) and in [1] (setting [12]) were 0.472% (inactive) and 19.4% (inactive), respectively. The Potency entry in the assay on 3D7, in the assay on 7G8, in the assay with AA1029, with AS120, in the assay with ATS189 and with ATS95 was “inactive” each time. The Potency result in the assay on C2A, in the assay on CP185 and with CP191 was “inactive” throughout.
For the molecule `c1cc2c(c(N3CCNCC3)c1)OCCO2`, the activity, negative = inhibition in [1] (setting [11]) was 8.64% (inactive); in assay [1] (setting [12]), 11.7% (inactive). Besides, the Potency result with 3D7, in the assay on 7G8, in the assay with AA1029, with AS120, in the assay with ATS189 and with ATS95 was “inactive” in each case. Moreover, the Potency result with C2A, with CP185 and in the assay with CP191 was “inactive” each time.
As for `C[C@]12C=CC(=O)C=C1CC[C@@H]1[C@@H]2CC[C@@]2(C)[C@H]1CC[C@]2(C)O`, the activity, negative = inhibition in assay [1] (setting [11]) is 0.454% (inactive); in [1] (setting [12]), 5.05% (inactive). Further, the Potency entry in the assay on 3D7, with 7G8, in the assay on AA1029, in the assay with AS120, with ATS189 and in the assay with ATS95 was “inactive” in each case. The Potency entry in the assay on C2A, with CP185 and in the assay on CP191 was “inactive” each time.
As to `C[C@]12CC[C@H](O)CC1=CC[C@@H]1[C@@H]2CC[C@]2(C)C(=O)CC[C@@H]12`, the molecule was called inactive in assay [2], in assay [3], in assay [4], in assay [6], in assay [7] and in [8]. Further, the result in assay [9] was inactive. For the same molecule, in [5], the max response was -2.96% (inactive). Also, the Z-AUC in assay [10] is 1.09 (inactive); in assay [10] (setting [13]) it was 0.516; in assay [10] (measured here: PEO4 Z-AUC), 0.608.
As for `C#C[C@]1(O)C=C[C@H]2[C@@H]3CCC4=CC(=O)CC[C@@H]4[C@H]3CC[C@@]21CC`, the results for the Z-AUC in assay [10], in [10] (setting [13]) and in [10] (measured here: PEO4 Z-AUC) were 1.19 (inactive), 1.82 and 1.32, respectively.

(Values after PubChem BioAssay (NCATS).)
